Test results: paper PMC7862700, “An all-to-all approach to the identification of sequence-specific readers for epigenetic DNA modifications on cytosine”

What was measured:
Assay in all cases: DAPPL (digital affinity profiling via proximity ligation, sequencing); 10 mM Tris-HCl pH 7.5, 50 mM NaCl, 1 mM DTT, 4% glycerol, room temperature, 30 min; GST-TFs on glutathione beads, 16-mer random dsDNA library, 0.1% formaldehyde crosslink after washing; high values mean tight binding
Conditions in all cases: protein: recombinant; tags: N-terminal GST; dsDNA, one strand shown
[1] = target: ETV5 (Homo sapiens, UniProt P41161 1-510)
Outline: (§1)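 After expression in yeast as GST fusions, human transcription factors were bound to glutathione beads, DNA-barcoded and mixed with a tag-only sample. The pools were incubated with 200 nmole of a 16-mer random double-stranded DNA library in Tris/NaCl/DTT/glycerol buffer (30 min, room temperature), washed and crosslinked with 0.1% formaldehyde. Proximity ligation with BsaI/T4 ligase ran for 1 h at 37 °C, before PCR amplification and sequencing on an Illumina NextSeq500. Binding signal is a hexamer's read frequency for a factor divided by its frequency for the tag-only sample.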

[2] = target: T1, SPIC (Homo sapiens, UniProt Q8N5J4 1-248)
T1 sequence: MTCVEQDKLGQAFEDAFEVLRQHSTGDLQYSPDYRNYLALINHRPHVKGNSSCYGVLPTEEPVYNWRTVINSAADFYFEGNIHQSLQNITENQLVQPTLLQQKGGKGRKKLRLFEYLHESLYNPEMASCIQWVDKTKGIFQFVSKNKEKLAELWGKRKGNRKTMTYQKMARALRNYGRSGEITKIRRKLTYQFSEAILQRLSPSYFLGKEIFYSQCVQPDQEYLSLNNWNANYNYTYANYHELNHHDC
Outline: as §1

[3] = target: ELF4 (Homo sapiens, UniProt Q99607 1-663)
Outline: as §1

[4] = target: ETV1 (Homo sapiens, UniProt P50549 1-477)
Outline: as §1

[5] = target: T2, ERF (Homo sapiens, UniProt P50548 1-548)
T2 sequence: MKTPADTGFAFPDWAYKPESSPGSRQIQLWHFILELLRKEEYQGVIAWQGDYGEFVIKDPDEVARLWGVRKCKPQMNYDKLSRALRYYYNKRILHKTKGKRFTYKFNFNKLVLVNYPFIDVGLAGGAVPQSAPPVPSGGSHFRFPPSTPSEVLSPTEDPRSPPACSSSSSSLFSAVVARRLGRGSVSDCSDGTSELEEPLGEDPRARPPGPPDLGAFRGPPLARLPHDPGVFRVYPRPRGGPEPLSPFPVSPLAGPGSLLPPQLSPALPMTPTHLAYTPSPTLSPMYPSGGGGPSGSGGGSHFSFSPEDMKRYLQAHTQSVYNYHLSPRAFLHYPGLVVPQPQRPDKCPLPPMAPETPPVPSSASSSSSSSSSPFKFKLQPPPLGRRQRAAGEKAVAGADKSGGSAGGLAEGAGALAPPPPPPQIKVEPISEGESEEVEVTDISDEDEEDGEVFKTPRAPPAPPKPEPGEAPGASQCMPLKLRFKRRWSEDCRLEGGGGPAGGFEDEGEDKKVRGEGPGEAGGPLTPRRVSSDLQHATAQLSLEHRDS
Outline: as §1

[6] = target: T3, ETV3L (Homo sapiens, UniProt Q6ZN32 1-361)
T3 sequence: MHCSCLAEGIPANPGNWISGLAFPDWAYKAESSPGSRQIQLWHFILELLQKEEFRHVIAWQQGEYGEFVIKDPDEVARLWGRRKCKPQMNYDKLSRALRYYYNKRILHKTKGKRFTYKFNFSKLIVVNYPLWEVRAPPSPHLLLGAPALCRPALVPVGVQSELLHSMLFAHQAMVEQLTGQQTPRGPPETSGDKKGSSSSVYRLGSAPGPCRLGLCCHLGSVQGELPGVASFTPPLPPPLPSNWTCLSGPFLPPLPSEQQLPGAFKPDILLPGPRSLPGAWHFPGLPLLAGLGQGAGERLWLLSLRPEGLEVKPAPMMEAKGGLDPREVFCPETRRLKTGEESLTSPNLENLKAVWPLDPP
Outline: as §1

[7] = target: T4, ETS2 (Homo sapiens, UniProt P15036 1-469)
T4 sequence: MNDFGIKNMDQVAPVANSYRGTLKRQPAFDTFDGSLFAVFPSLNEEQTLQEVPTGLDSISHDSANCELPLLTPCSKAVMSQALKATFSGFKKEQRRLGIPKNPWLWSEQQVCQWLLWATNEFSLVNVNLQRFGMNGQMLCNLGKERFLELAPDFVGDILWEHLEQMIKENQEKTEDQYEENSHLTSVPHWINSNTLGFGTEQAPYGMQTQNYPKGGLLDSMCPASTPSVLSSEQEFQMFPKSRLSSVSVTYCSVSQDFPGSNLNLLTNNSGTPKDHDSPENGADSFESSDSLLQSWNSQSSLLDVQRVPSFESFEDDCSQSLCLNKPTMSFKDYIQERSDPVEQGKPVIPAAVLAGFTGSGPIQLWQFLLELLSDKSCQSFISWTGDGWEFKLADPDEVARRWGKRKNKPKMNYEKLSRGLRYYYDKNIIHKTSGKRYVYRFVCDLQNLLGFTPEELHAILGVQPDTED
Outline: as §1

[8] = target: T5, SPDEF (Homo sapiens, UniProt O95238 1-335)
T5 sequence: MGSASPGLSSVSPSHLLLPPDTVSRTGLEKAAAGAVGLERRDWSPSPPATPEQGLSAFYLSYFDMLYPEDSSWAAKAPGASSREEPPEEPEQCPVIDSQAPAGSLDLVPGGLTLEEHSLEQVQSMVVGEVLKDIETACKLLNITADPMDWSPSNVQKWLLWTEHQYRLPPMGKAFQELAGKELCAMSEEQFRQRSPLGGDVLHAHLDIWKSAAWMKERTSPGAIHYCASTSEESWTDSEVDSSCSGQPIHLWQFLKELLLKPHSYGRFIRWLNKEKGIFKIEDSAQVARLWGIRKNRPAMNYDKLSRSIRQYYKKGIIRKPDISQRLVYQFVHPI
Outline: as §1

[9] = target: T6, ETV3 (Homo sapiens, UniProt P41162-2 1-143)
T6 sequence: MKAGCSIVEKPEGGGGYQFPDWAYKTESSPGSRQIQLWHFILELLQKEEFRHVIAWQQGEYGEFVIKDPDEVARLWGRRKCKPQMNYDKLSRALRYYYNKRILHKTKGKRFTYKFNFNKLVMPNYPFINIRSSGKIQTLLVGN
Outline: as §1

[10] = target: ETV6 (Homo sapiens, UniProt P41212 1-452)
Outline: as §1

Sequence of ETV1 (P50549 whole entry): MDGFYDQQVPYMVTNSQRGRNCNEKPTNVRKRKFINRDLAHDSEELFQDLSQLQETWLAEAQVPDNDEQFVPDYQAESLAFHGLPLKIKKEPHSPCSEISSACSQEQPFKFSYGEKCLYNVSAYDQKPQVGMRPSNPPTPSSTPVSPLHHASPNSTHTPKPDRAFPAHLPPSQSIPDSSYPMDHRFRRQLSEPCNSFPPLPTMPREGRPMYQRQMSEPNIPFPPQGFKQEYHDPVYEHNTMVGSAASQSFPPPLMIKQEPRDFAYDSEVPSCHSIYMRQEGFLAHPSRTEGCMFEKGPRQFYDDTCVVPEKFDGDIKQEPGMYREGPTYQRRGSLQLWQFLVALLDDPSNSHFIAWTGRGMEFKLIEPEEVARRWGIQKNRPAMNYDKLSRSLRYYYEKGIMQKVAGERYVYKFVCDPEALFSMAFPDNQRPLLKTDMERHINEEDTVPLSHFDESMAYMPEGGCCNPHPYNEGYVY
Sequence of ELF4 (Q99607 whole entry): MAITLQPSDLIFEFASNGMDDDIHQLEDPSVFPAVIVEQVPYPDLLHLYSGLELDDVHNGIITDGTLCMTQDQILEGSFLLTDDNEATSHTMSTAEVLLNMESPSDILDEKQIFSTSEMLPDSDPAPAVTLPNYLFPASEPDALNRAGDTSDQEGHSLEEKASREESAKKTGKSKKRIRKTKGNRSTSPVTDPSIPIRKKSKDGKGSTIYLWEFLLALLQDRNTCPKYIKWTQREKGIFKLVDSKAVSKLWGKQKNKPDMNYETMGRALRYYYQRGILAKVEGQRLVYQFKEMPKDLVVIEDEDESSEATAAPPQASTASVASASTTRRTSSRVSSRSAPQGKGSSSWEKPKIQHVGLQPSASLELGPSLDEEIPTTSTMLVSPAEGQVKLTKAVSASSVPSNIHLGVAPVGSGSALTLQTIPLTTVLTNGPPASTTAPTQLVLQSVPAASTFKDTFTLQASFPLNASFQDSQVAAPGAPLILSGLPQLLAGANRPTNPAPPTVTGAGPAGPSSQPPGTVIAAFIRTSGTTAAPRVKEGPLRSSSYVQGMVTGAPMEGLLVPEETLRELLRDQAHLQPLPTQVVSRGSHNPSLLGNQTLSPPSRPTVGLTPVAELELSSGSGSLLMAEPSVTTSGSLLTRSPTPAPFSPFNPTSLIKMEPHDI
Sequence of ETV6 (P41212 whole entry): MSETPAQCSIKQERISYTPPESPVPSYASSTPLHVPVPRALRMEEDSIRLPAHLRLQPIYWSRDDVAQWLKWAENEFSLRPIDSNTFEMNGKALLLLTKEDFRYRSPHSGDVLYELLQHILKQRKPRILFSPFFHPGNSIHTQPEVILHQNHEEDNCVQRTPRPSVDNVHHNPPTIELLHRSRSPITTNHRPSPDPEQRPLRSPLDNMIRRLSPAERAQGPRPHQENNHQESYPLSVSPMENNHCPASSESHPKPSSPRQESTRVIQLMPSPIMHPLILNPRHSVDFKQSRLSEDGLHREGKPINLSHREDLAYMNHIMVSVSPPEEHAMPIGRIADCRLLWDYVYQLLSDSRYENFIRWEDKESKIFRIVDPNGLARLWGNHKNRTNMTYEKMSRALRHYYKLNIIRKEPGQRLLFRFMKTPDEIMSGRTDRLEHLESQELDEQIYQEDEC
Sequence of ETV5 (P41161 whole entry, the tested form may be a part): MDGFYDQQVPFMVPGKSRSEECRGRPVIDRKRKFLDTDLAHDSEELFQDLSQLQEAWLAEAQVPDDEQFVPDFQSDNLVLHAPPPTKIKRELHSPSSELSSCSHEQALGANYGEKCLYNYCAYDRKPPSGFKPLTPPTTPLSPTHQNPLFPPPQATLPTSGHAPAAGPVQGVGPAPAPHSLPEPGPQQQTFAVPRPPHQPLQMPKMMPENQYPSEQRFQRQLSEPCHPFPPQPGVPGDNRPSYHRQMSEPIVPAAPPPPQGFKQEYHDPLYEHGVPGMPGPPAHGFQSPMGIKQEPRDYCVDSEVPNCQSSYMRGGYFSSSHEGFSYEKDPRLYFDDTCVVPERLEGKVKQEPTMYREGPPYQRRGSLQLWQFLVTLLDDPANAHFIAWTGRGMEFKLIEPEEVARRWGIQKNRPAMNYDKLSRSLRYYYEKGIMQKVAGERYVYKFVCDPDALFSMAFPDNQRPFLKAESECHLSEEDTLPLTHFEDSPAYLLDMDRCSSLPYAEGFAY

AAACCG
binding signal [1]: 1.07 fold enrichment (6-mer frequency, TF over GST control) | binding signal [2]: 1.05 fold enrichment (6-mer frequency, TF over GST control) | binding signal [3]: 1.07 fold enrichment (6-mer frequency, TF over GST control) | binding signal [4]: 1.18 fold enrichment (6-mer frequency, TF over GST control) | binding signal [5]: 1.1 fold enrichment (6-mer frequency, TF over GST control) | binding signal [6]: 1.06 fold enrichment (6-mer frequency, TF over GST control) | binding signal [7]: 1 fold enrichment (6-mer frequency, TF over GST control) | binding signal [8]: 1.11 fold enrichment (6-mer frequency, TF over GST control) | binding signal [9]: 1.08 fold enrichment (6-mer frequency, TF over GST control) | binding signal [10]: 1.05 fold enrichment (6-mer frequency, TF over GST control)
